Assay [1] relates to Zika virus NS2B-NS3 protease (linked construct). As to the kind of experiment: Primary screen NINDS Rhodamine qHTS for Zika virus inhibitors (AID 1347160). Further: nearly all actives have a fitted effect of over 55% in size. The essentials:
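Rhodamine110-peptide cleavage (1.5 µM substrate) by 25 nM linked NS2B-NS3 enzyme at pH 8.0 (Tris, Tween 20), after 15 min RT preincubation with compounds; 15-min fluorescence change normalized to controls and Hill-fitted.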
(Quantitative high-throughput screening tests each substance at several concentrations.)

The target of assay [2] is Calcium and integrin-binding protein 1 (Homo sapiens) (UniProt Q99828). As to the kind of experiment: Primary qHTS for Identification of Calcium Integrin Binding Protein 1 (CIB1) Competitor (AID 1508620).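 Further: GST tagged CIB1 binding a fluorescein labelled alphaIIb integrin peptide tracer; top concentration of the series differs between compounds; on the % scale 0 is the no-effect control and ±100 the full control effect.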 The essentials:
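Fluorescence polarization competition: CIB1-GST (1 uM final) preincubated with compound 15 min at room temperature, then FITC-labeled alphaIIb peptide (100 nM final) added for another 15 min. Polarization read at Ex 480/Em 540.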

Assay [3] concerns the target Glutathione peroxidase 1 (Homo sapiens) (UniProt P07203). As to the kind of experiment: Primary qHTS Assay for Inhibitors of Recombinant Selenoprotein Glutathione Peroxidase 1 (GPX1) (AID 1845191). Further: nearly all actives have a fitted effect of over 65% in size. The essentials:
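GPX1 10 nM, GR 100 nM, GSH 1 mM, NADPH 0.5 mM, CHP 0.5 mM (final). 30-min cpd preincubation, RT. Ex340/Em450 read t=0, t=15 min.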

For assay [4], the target named is Phospholipid hydroperoxide glutathione peroxidase GPX4 (Homo sapiens) (UniProt P36969). As to the kind of experiment: Primary qHTS Assay for Inhibitors of Recombinant Selenoprotein Glutathione Peroxidase 4 (GPX4) (AID 1845192). Further: nearly all actives have a fitted effect of over 65% in size. The essentials:
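qHTS, GR-coupled: GPX4 200 nM + cpd 30 min RT → GSH 1 mM, NADPH 0.5 mM, GR 100 nM → CHP 0.5 mM start; fluor 340/450 at t0 and t15 min; no-enzyme wells as control.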

Assay [5] addresses Luciferin 4-monooxygenase (Photinus pyralis) (UniProt P08659). Briefly: Primary firefly luciferase (FLuc) qHTS assay for identification of artifact compounds. (AID 1845220). Further: nearly all actives have a fitted effect of over 60% in size. The following applies: outcome: dose series up to 54.1 µM unless noted. The procedure, abridged:
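In this counter-screen for luciferase artifacts, test compounds met substrate (10 uM each luciferin and ATP) before 10 nM enzyme started the reaction. Light output was measured 5 min later.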

The nature of assay [6]: Primary fluorescence-based thiol-reactive (MSTI) qHTS assay for identification of artifact compounds. (AID 1845221).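 Further: thiol-reactive compounds lower the probe fluorescence signal; nearly all actives have a fitted effect of over 65% in size.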 The procedure, abridged:
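Reactivity toward the thiol probe MSTI (4 uM) is scored by fluorescence at Ex/Em 525/598 nm after 1 h at room temperature. Acetyl-MSTI and MSTI define the activity scale.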

For assay [7], the system named is Nanoluciferase (engineered Oplophorus gracilirostris luciferase). As to the kind of experiment: Primary Nanoluciferase (NLuc) qHTS assay for identification of artifact compounds. (AID 1845222).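 Further: NLuc secreted into diluted conditioned medium of S16 cells.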 The essentials:
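Using secreted nanoluciferase in S16 culture medium (0.22 um filtered, 1:55 dilution), compounds were preincubated 15 min at RT. Signal was generated with Nano-Glo reagent (1:100) over 5 min.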

Assay [8] can be described thus: Primary redox qHTS assay for identification of artifact compounds. (AID 1845223).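 Further: 0% = DMSO and 100% = reference compound.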 The essentials: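 Redox-cycling detection via DTT (250 uM final) oxidation coupled to Amplex Red (25 uM)/HRP (250 mU/mL) in HBSS. 15 min preincubation plus 30 min after DTT, room temperature. Ex/Em 525/598 nm; 4-parameter Hill fit against DMSO and 10 uM DA3003.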
A further assay concerns HaCat. Briefly: Cytotoxic Profiling of Annotated Libraries Using Quantitative High-Throughput Screening (AID 1296008). Further: nearly all actives have a fitted effect of over 60% in size. Further: potency means the concentration at half of the fitted maximal effect. On max response: on the % scale 0 is the no-effect control and ±100 the full control effect. The following applies: Five cell lines viability, CellTiter-Glo ATP luminescence, 48-72 h; max response: stronger effect = lower value. The essentials: (§1)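 Compounds were pin-transferred onto cells and incubated 48 or 72 hr at 37 degree Celsius, 95% humidity. CellTiter-Glo was added, plates sat 10 min at room temperature, then ATP-coupled luminescence was imaged as the viability read-out.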
(In general: Cellular ATP, detected with luciferase, serves as a proxy for viable cell number.)

A further assay has as its system NIH3T3. The description is as above. The following applies: Five cell lines viability, CellTiter-Glo ATP luminescence, 48-72 h; max response: stronger effect = lower value. The procedure, abridged: as §1
Another assay deals with C33A. Briefly: Primary qHTS to identify gynecologic anti-cancer compounds using libraries of approved drugs and bioactive compounds (AID 1345084). Further: nearly all actives have a fitted effect of over 55% in size. Further: potency means the concentration at half of the fitted maximal effect. The following applies: Gynecologic cancer cell panel viability, ATPlite luminescence, 48 h; series mostly up to 57.5 µM. The procedure, abridged: (§2)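 Measured: luminescence after ATPlite addition (15 min, RT). Exposure: 48 h, 37 C, 5% CO2.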

The subject of another assay is CAOV3. The assay is described as above. The settings on record: Gynecologic cancer cell panel viability, ATPlite luminescence, 48 h; series mostly up to 57.5 µM. The procedure, abridged: as §2
In another assay the test system is CASKI. Described as above. The following applies: Gynecologic cancer cell panel viability, ATPlite luminescence, 48 h; series mostly up to 57.5 µM. The procedure, abridged: as §2
For a further assay, the system named is Es-2. Described as above. The following applies: Gynecologic cancer cell panel viability, ATPlite luminescence, 48 h; series mostly up to 57.5 µM. The essentials:
as §2

The subject of a further assay is Hek293T. The description is as above. The following applies: Gynecologic cancer cell panel viability, ATPlite luminescence, 48 h, control line for the selectivity index; series mostly up to 57.5 µM. The essentials: as §2
Another assay deals with JEG-3. Described as above. The settings on record: Gynecologic cancer cell panel viability, ATPlite luminescence, 48 h; series mostly up to 57.5 µM. The essentials: as §2
For another assay, the system named is OV90. The assay is described as above. The following applies: Gynecologic cancer cell panel viability, ATPlite luminescence, 48 h; series mostly up to 57.5 µM. The procedure, abridged:
as §2

The test system of the next assay is PA-1. The description is as above. The following applies: Gynecologic cancer cell panel viability, ATPlite luminescence, 48 h; series mostly up to 57.5 µM. The procedure, abridged: as §2
A further assay relates to Tov-21-G. The description is as above. The settings on record: Gynecologic cancer cell panel viability, ATPlite luminescence, 48 h; series mostly up to 57.5 µM. The essentials:
as §2

For a further assay, the system named is Tov112D. The description is as above. The settings on record: Gynecologic cancer cell panel viability, ATPlite luminescence, 48 h; series mostly up to 57.5 µM. The procedure, abridged:
as §2

The structures appear in SMILES notation. A number with no mark means an inactive call. Inconclusive results are not listed. Activity calls are given as the source filed them. The call rests on the fitted dose curve; in most records, active means well fitted curve in the direction sought with a large enough effect; inconclusive means small, poorly fitted or top-dose-only effect, or another doubt; inactive means no such curve, though single readings can be large; an effect the other way counts as inactive or inconclusive.

Phospholipid hydroperoxide glutathione peroxidase GPX4 (Homo sapiens), sequence (P36969 whole entry, looked up): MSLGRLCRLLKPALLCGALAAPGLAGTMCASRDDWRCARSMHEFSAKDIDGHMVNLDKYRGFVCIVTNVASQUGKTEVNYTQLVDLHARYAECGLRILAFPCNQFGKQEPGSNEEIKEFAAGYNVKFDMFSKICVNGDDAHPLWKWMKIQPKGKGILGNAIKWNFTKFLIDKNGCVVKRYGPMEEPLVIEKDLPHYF
Calcium and integrin-binding protein 1 (Homo sapiens), sequence (Q99828 whole entry, looked up): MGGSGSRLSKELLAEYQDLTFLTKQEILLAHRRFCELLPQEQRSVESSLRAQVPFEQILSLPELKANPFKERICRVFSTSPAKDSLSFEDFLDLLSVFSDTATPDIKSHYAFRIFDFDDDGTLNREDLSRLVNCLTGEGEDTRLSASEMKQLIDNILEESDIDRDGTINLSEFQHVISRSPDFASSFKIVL
Glutathione peroxidase 1 (Homo sapiens), sequence (P07203 whole entry, looked up): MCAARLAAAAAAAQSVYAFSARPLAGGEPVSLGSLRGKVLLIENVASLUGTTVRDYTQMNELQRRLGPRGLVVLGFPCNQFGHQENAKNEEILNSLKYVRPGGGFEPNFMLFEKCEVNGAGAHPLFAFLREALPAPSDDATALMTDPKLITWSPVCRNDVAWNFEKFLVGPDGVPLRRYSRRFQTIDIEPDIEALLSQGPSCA

Take `COC(=O)[C@@]1(C)C(=O)C=C[C@]2(C)c3c(O)cc(C(C)C)cc3[C@H](O)[C@@H](OC(C)=O)C12` (stereo partly specified): the Potency result in assay [1], in [2], in assay [3], in assay [4], in assay [6] and in [7] was “inactive” each time. The Potency result (in [8]; with C33A; with CAOV3; in the assay with CASKI; with Es-2; with Hek293T) was “inactive” in each case. Also, the Potency entry in the assay with JEG-3, with OV90, in the assay on PA-1, in the assay on Tov-21-G and in the assay with Tov112D was “inactive” each time. Further, the outcome in assay [5] is “inactive [at 25.7 µM]”. Further, in the assay with HaCat, the result was inactive. Further, the max response in the assay on NIH3T3 was -1.38%.
Consider `CO[C@H]1C[C@H](O[C@H]2CC[C@]3(C=O)[C@H]4CC[C@]5(C)[C@@H](C6=CC(=O)OC6)CC[C@]5(O)[C@@H]4CC[C@]3(O)C2)O[C@H](C)[C@H]1O`, for which the Potency result in assay [1], in assay [2], in assay [3], in assay [4], in assay [6] and in assay [7] was “inactive” in each case. In assay [8], the Potency entry was “inactive”. For the same compound, the outcome in [5] was “inactive [at 25.7 µM]”. Further, the Potency in the assay on HaCat was 356 nM (active); with C33A, 100 nM (active); with CAOV3 it was 199 nM (active); in the assay on Es-2, 141 nM (active); with Hek293T it was 224 nM (active); with OV90 it was 891 nM (active). Further, the Potency in the assay on PA-1 is 141 nM (active); in the assay on Tov-21-G, 141 nM (active); in the assay on Tov112D, 89.1 nM (active). Also, the compound was called inactive in the assay with NIH3T3.
As for `NCCCCCNC1(c2ccccc2)CCCCC1`, the Potency result in assay [1], in assay [2], in [3], in assay [4], in assay [6] and in assay [7] was “inactive” each time. In addition, the Potency entry (in assay [8]; in the assay with C33A; in the assay with CAOV3; in the assay on CASKI; with Es-2; in the assay on Hek293T) was “inactive” throughout. Also, the Potency result in the assay on JEG-3, in the assay with OV90, in the assay with PA-1, in the assay with Tov-21-G and with Tov112D was “inactive” in each case. Besides, the outcome (in [5]; with HaCat) was inactive. Also, in the assay on NIH3T3, the max response is -1.15%.
As to `CCC(C)C1NC(=O)C(C(C)=O)=C1O` (stereo unspecified), the Potency entry in assay [1], in [2], in assay [3], in [4], in assay [6] and in [7] was “inactive” each time. Besides, the Potency result (in assay [8]; in the assay on C33A; in the assay with CAOV3; in the assay with CASKI; in the assay with Es-2; in the assay on Hek293T) was “inactive” throughout. For the same compound, the Potency result in the assay on JEG-3, with OV90, with PA-1, in the assay with Tov-21-G and in the assay with Tov112D was “inactive” each time. Also, the outcome (in assay [5]; in the assay on HaCat) was inactive.
Turning to `c1ccc(C2(c3ccccc3)OC[C@@H]([C@H]3CCCCN3)O2)cc1`, the Potency entry in [1], in assay [2], in assay [3], in assay [4], in assay [7] and in [8] was “inactive” in each case. In addition, the Potency entry with C33A, in the assay with CAOV3, in the assay with CASKI, with Es-2, in the assay with Hek293T and in the assay with JEG-3 was “inactive” in each case. Also, the Potency result with OV90, with PA-1, with Tov-21-G and with Tov112D was “inactive” in each case. Also, in assay [5], the call was inactive. Further, the max response with HaCat is 4.38%; in the assay with NIH3T3, 0.771%.

The values are drawn from PubChem BioAssay (NCATS).
